Assay results taken from PubChem BioAssay AID1159580 (chemical genetic matrix, 2015).
Where “and” joins values, the source holds several entries; their conditions need not be identical. Identical values can stand only once. In all, about 5,500 compounds went through this assay and about 2,000 (36%) were called active. Not shown: some 18% with an inconclusive outcome. Rule as the data show it: active = normalized growth mostly below about 0.91 (no sharp cut-off); inconclusive = no clear call, values can overlap the other calls; inactive = mostly above about 0.92. The list shows a part of the results.

Assay: chemical genetic growth profiling, strain panel (AID 1159580);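 also: tested at 20 µM; growth read once vehicle control cultures reached saturation at 30 °C; 1 = growth at the plate median or of vehicle wells; lower values mean less growth of the strain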
Details: S. cerevisiae deletion strains, growth OD

Measured: normalized growth

CC12CCC3C(CC3(C)C)C(C)(CCC1=O)O2 (stereo unspecified)
inactive: locus YAL021C, strain ccr4, stronger effect = lower value 1.04 | locus YAL026C, strain drs2, stronger effect = lower value 1.01 | locus YAL030W, strain snc1, stronger effect = lower value 0.994 | locus YBL061C, strain skt5, stronger effect = lower value 0.99 | locus YBR009C, strain hhf1, stronger effect = lower value 1.01 | locus YBR021W, strain FUR4, stronger effect = lower value 1.01 | locus YBR023C, strain chs3, stronger effect = lower value 0.996 | locus YBR171W, strain sec66, stronger effect = lower value 0.985 | locus YBR229C, strain ROT2, stronger effect = lower value 1.01 | locus YBR231C, strain swc5, stronger effect = lower value 0.983 | locus YBR279W, strain paf1, stronger effect = lower value 1.02 | locus YCL011C, strain gbp2, stronger effect = lower value 1.01 | locus YCL016C, strain dcc1, stronger effect = lower value 1.01 | locus YCL029C, strain bik1, stronger effect = lower value 1.03 | locus YCL061C, strain MRC1, stronger effect = lower value 1.01 | locus YCL069W, strain vba3, stronger effect = lower value 1 | locus YCR088W, strain abp1, stronger effect = lower value 0.981 | locus YDL005C, strain med2, stronger effect = lower value 0.972 | locus YDL035C, strain GPR1, stronger effect = lower value 1.01 | locus YDL040C, strain nat1, stronger effect = lower value 0.99 | locus YDL074C, strain BRE1, stronger effect = lower value 1.07 | locus YDL101C, strain DUN1, stronger effect = lower value 1.02 | locus YDL185W, strain tfp1, stronger effect = lower value 1.02 | locus YDL192W, strain arf1, stronger effect = lower value 1.01 | locus YDR001C, strain nth1, stronger effect = lower value 0.986 | locus YDR069C, strain doa4, stronger effect = lower value 1.01 | locus YDR101C, strain arx1, stronger effect = lower value 0.983 | locus YDR137W, strain rgp1, stronger effect = lower value 0.977 | locus YDR159W, strain sac3, stronger effect = lower value 0.982 | locus YDR162C, strain NBP2, stronger effect = lower value 1.03 | locus YDR195W, strain ref2 0.934 | locus YDR297W, strain sur2, stronger effect = lower value 1.01 | locus YDR318W, strain mcm21, stronger effect = lower value 1.03 | locus YDR334W, strain swr1, stronger effect = lower value 1 | locus YDR335W, strain msn5, stronger effect = lower value 1 | locus YDR388W, stronger effect = lower value 1.01 | locus YDR392W, strain spt3, stronger effect = lower value 0.939 | locus YDR502C, strain sam2, stronger effect = lower value 1.04 | locus YEL003W, strain gim4, stronger effect = lower value 0.995 | locus YEL037C, strain rad23, stronger effect = lower value 1.01 | locus YEL061C, strain CIN8 (second series), stronger effect = lower value 0.992 | locus YEL061C, strain CIN8, stronger effect = lower value 1.01 | locus YER015W, strain faa2, stronger effect = lower value 1 | locus YER016W, strain bim1, stronger effect = lower value 0.988 | locus YER110C, stronger effect = lower value 1.02 | locus YER111C, strain swi4, stronger effect = lower value 0.987 | locus YER155C, strain BEM2 (second series), stronger effect = lower value 0.967 | locus YER155C, strain BEM2, stronger effect = lower value 1.01 | locus YER167W, strain BCK2, stronger effect = lower value 1 | locus YFR010W, strain ubp6, stronger effect = lower value 1.01 | locus YGL078C, strain dbp3, stronger effect = lower value 1.01 | locus YGL086W, strain mad1, stronger effect = lower value 1.01 | locus YGL167C, strain pmr1, stronger effect = lower value 0.99 | locus YGL173C, strain kem1, stronger effect = lower value 0.999 | locus YGL227W, strain vid30, stronger effect = lower value 0.989 | locus YGL240W, strain doc1, stronger effect = lower value 0.943 | locus YGL248W, strain PDE1, stronger effect = lower value 1.05 | locus YGL253W, strain hxk2, stronger effect = lower value 1.02 | locus YGR078C, strain PAC10, stronger effect = lower value 1.04 | locus YGR135W, strain pre9, stronger effect = lower value 1.05 | locus YGR252W, strain gcn5, stronger effect = lower value 1.07 | locus YHR013C, strain ard1, stronger effect = lower value 1.01 | locus YHR027C, strain rpn1, stronger effect = lower value 0.988 | locus YHR030C, strain SLT2, stronger effect = lower value 1.01 and 1.05 | locus YHR079C, strain IRE1 (second series), stronger effect = lower value 1.02 | locus YHR079C, strain IRE1, stronger effect = lower value 1.03 | locus YHR094C, strain hxt1, stronger effect = lower value 1.01 | locus YHR129C, strain ARP1, stronger effect = lower value 1.01 | locus YHR142W, strain chs7, stronger effect = lower value 1 | locus YHR200W, strain rpn10, stronger effect = lower value 1.02 | locus YIL066C, strain RNR3, stronger effect = lower value 1.01 | locus YIL073C, strain SPO22, stronger effect = lower value 1.08 | locus YIL125W, strain kgd1, stronger effect = lower value 1 | locus YIR030C, strain dcg1, stronger effect = lower value 1.02 | locus YJL092W, strain hpr5, stronger effect = lower value 0.997 | locus YJL095W, strain BCK1 (second series), stronger effect = lower value 1.01 | locus YJL095W, strain BCK1, stronger effect = lower value 1.06 and 1.04 | locus YJL115W, strain asf1, stronger effect = lower value 0.976 | locus YJL129C, strain trk1, stronger effect = lower value 0.991 | locus YJL134W, strain LCB3, stronger effect = lower value 1.02 | locus YJL154C, strain vps35, stronger effect = lower value 0.991 | locus YJL164C, strain tpk1, stronger effect = lower value 1.04 | locus YJL166W, strain qcr8, stronger effect = lower value 0.984 | locus YJL168C, strain set2, stronger effect = lower value 1.01 | locus YJL187C, strain SWE1 (second series), stronger effect = lower value 1.04 | locus YJL187C, strain SWE1, stronger effect = lower value 1
